From the supplement of paper PMC4022240
± gives the standard deviation.

T1: HaloTag-ATRX ADD domain (163-292)
T1 chain: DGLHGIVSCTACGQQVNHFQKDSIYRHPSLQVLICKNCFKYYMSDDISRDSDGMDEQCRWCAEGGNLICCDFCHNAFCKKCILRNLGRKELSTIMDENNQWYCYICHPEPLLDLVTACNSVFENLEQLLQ


Target: T1, HaloTag-ATRX ADD domain (163-292)
Assay: peptide microarray binding signal (635 nm), min-max normalized on array (fraction of array maximum); higher = stronger binding
Details: peptide region: Unmod H1 variant; binder concentration: 50 nM
Procedure, shortened: (§1)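 Histone 13-mer peptide–cellulose conjugates were printed in triplicate on nitrocellulose with a Cy3 tracer, then blocked overnight at 4°C. Arrays were probed for 1 h at 4°C with biotin-labelled HaloTag reader fusions (10 nM to 1 μM) plus streptavidin-Alexa Fluor 647, or with rabbit histone antibodies (1:10,000 to 1:2,000) plus anti-rabbit Alexa 647. An Axon GenePix 4000B scanned 635 nm for signal and 532 nm for misprints. Binding signal is the triplicate-spot mean intensity, min-max scaled per library.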

ALAAAGYDVEKNN [Unmod H1 variant A L A A A G Y D V E K N N] and APAPAEKTPVKKK [Unmod H1 variant A P A P A E K T P V K K K] are the same in “peptide microarray binding signal” value: 0.021 ± 0.00023 for the first, 0.021 ± 0.0011 for the second.

Compared with KSSKNPKKPKTVK [Unmod H1 variant K S S K N P K K P K T V K], AVAASKERSGVSL [Unmod H1 variant A V A A S K E R S G V S L] is higher in “peptide microarray binding signal” value: 0.0196 ± 0.0037 for the first, 0.0286 ± 0.0016 for the second.

In the case of KPKAAKARVTKPK [Unmod H1 variant K P K A A K A R V T K P K], the “peptide microarray binding signal” value is reported as 0.0178 ± 0.00067.

Same assay, conditions: peptide region: Unmod H1 variant; binder concentration: 500 nM

Going from ALAAAGYDVEKNN [Unmod H1 variant A L A A A G Y D V E K N N] to APAPAEKTPVKKK [Unmod H1 variant A P A P A E K T P V K K K], the “peptide microarray binding signal” value falls from 0.0215 ± 0.001 to 0.0189 ± 0.00097.

Going from KSSKNPKKPKTVK [Unmod H1 variant K S S K N P K K P K T V K] to AVAASKERSGVSL [Unmod H1 variant A V A A S K E R S G V S L], the “peptide microarray binding signal” value rises from 0.0061 ± 0.00013 to 0.0273 ± 0.0012.

With KPKAAKARVTKPK [Unmod H1 variant K P K A A K A R V T K P K] the “peptide microarray binding signal” value was 0.0125 ± 0.0019.

Target: HaloTag-ING2 PHD (mouse Ing2 200-280)
Assay: as above
Details: peptide region: Unmod H1 variant; binder concentration: 10 nM
Procedure, shortened: as §1

Compared with ALAAAGYDVEKNN [Unmod H1 variant A L A A A G Y D V E K N N], APAPAEKTPVKKK [Unmod H1 variant A P A P A E K T P V K K K] is lower in “peptide microarray binding signal” value: 0.00991 ± 0.00043 for the first, 0.00466 ± 0.00027 for the second.

First: KSSKNPKKPKTVK [Unmod H1 variant K S S K N P K K P K T V K]
Second: AVAASKERSGVSL [Unmod H1 variant A V A A S K E R S G V S L]
The “peptide microarray binding signal” value of the first is lower: 0.00185 for the first, 0.011 ± 0.00034 for the second.

KPKAAKARVTKPK [Unmod H1 variant K P K A A K A R V T K P K] was tested, and the “peptide microarray binding signal” value was 0.00173 ± 3.7e-05.

Same assay, conditions: peptide region: Unmod H1 variant; binder concentration: 100 nM

First: ALAAAGYDVEKNN [Unmod H1 variant A L A A A G Y D V E K N N]
Second: APAPAEKTPVKKK [Unmod H1 variant A P A P A E K T P V K K K]
The “peptide microarray binding signal” value of the first is higher: 0.0252 ± 0.0029 for the first, 0.012 ± 0.00083 for the second.

First: KSSKNPKKPKTVK [Unmod H1 variant K S S K N P K K P K T V K]
Second: AVAASKERSGVSL [Unmod H1 variant A V A A S K E R S G V S L]
The “peptide microarray binding signal” value of the first is lower: 0.003543 ± 3.1e-05 for the first, 0.0228 ± 0.00053 for the second.

For KPKAAKARVTKPK [Unmod H1 variant K P K A A K A R V T K P K], the “peptide microarray binding signal” value was 0.00439 ± 0.00016.

Target: anti-H3K4me3 antibody ab8580
Assay: as above
Details: peptide region: Unmod H1 variant; binder concentration: 1:2,000 dilution
Procedure, shortened: as §1

Going from ALAAAGYDVEKNN [Unmod H1 variant A L A A A G Y D V E K N N] to APAPAEKTPVKKK [Unmod H1 variant A P A P A E K T P V K K K], the “peptide microarray binding signal” value falls from 0.0067 ± 0.0027 to 0.00136 ± 0.00038.

First: KSSKNPKKPKTVK [Unmod H1 variant K S S K N P K K P K T V K]
Second: AVAASKERSGVSL [Unmod H1 variant A V A A S K E R S G V S L]
The “peptide microarray binding signal” value of the first is lower: 0.000774 ± 1.4e-05 for the first, 0.00236 ± 0.00025 for the second.

In the case of KPKAAKARVTKPK [Unmod H1 variant K P K A A K A R V T K P K], the “peptide microarray binding signal” value is reported as 0.00051 ± 1.5e-05.

Same assay, conditions: peptide region: Unmod H1 variant; binder concentration: 1:10,000 dilution

Going from ALAAAGYDVEKNN [Unmod H1 variant A L A A A G Y D V E K N N] to APAPAEKTPVKKK [Unmod H1 variant A P A P A E K T P V K K K], the “peptide microarray binding signal” value falls from 0.00702 ± 0.00034 to 0.00223 ± 7.3e-05.

Going from KSSKNPKKPKTVK [Unmod H1 variant K S S K N P K K P K T V K] to AVAASKERSGVSL [Unmod H1 variant A V A A S K E R S G V S L], the “peptide microarray binding signal” value rises from 0.000913 to 0.00479 ± 0.00028.

KPKAAKARVTKPK [Unmod H1 variant K P K A A K A R V T K P K] was tested, and the “peptide microarray binding signal” value was 0.00097 ± 4e-05.

Target: anti-H3K9me3 antibody ab8898
Assay: as above
Details: peptide region: Unmod H1 variant; binder concentration: 1:2,000 dilution
Procedure, shortened: as §1

Compared with ALAAAGYDVEKNN [Unmod H1 variant A L A A A G Y D V E K N N], APAPAEKTPVKKK [Unmod H1 variant A P A P A E K T P V K K K] is lower in “peptide microarray binding signal” value: 0.00281 ± 0.0003 for the first, 0.000906 ± 4.5e-05 for the second.

First: KSSKNPKKPKTVK [Unmod H1 variant K S S K N P K K P K T V K]
Second: AVAASKERSGVSL [Unmod H1 variant A V A A S K E R S G V S L]
The “peptide microarray binding signal” value of the first is lower: 0.000181 for the first, 0.00335 ± 9.4e-05 for the second.

KPKAAKARVTKPK [Unmod H1 variant K P K A A K A R V T K P K] was tested, and the “peptide microarray binding signal” value was 0.000166 ± 1.8e-06.

Same assay, conditions: peptide region: Unmod H1 variant; binder concentration: 1:10,000 dilution

Going from ALAAAGYDVEKNN [Unmod H1 variant A L A A A G Y D V E K N N] to APAPAEKTPVKKK [Unmod H1 variant A P A P A E K T P V K K K], the “peptide microarray binding signal” value falls from 0.00357 ± 0.00017 to 0.00098.

First: KSSKNPKKPKTVK [Unmod H1 variant K S S K N P K K P K T V K]
Second: AVAASKERSGVSL [Unmod H1 variant A V A A S K E R S G V S L]
The “peptide microarray binding signal” value of the first is lower: 0.00075 ± 7.9e-06 for the first, 0.002825 ± 2.4e-05 for the second.

With KPKAAKARVTKPK [Unmod H1 variant K P K A A K A R V T K P K] the “peptide microarray binding signal” value was 0.000404 ± 4.4e-06.
